The text below walks through data of PubChem BioAssay (EPA / NIEHS).

Some compounds were tested as several samples or in several runs, with calls that do not always agree. Active and inactive are the calls of the source. How the source made its calls: active means hit-call score of the fitted dose curve at least 0.9, where 1 is the maximum; inactive means score below 0.9.

Read-out in the experiment: TIMP1, TIMP1 (gene 7076)
The experiment can be described thus: LTEA_HepaRG_TIMP1: Life Technologies and Expression Analysis (LTEA) Assay for TIMP1 using HepaRG (AID 2283534). As to conditions: mRNA level, 48 h; actives raise or lower the signal. How it is done:
LTEA_HepaRG is a cell based, multiplexed-readout assay that uses HepaRG, a human liver cell line, with measurements taken at 48 hours after chemical dosing on a 96-well plate.LTEA_HepaRG_TIMP1 is one of 102 assay component(s) measured in the LTEA HepaRG cell culture assay. It is a marker of Cell proliferation, survival, death.Data from the assay component LTEA_HepaRG_TIMP1 was analyzed into 1 endpoint. This assay endpoint, LTEA_HepaRG_TIMP1, was analyzed with bidirectional fitting relative to DMSO as the negative control and baseline of activity. Using a type of inducible reporter, measures of mRNA induction for gain or loss-of-signal activity can be used to understand regulation of transcription factor activity. To generalize the intended target to other relatable targets, this assay endpoint is annotated to the protease inhibitor intended target family, where the subfamily is metalloproteinase inhibitor.
A total of 1060 chemcials from the ToxCast library were tested in eight-point concentration-response experiments. Cell culture and cytotoxicity assays were conducted at Thermo Fisher Scientific's Custom Services facility (Madison, WI). A single lot of human HepaRG cells (Thermo Fisher Scientific, Frederick, MD) was used for the cell culture experiments. 96-well format collagen type I coated plates of human HepaRG cells were prepared using established methods. Briefly, cryopreserved HepaRG cells were thawed, plated at a density of approximately 100,000 cells/well in HepaRG Thaw, Plate, and General Purpose media (HPRG770, Thermo Fisher Scientific), and incubated for 48 hours. 0.5% DMSO was selected as vehicle control to balance the requisite need of DMSO in HepaRG cultures to maintain differentiation (for example, baseline metabolism, proportions of hepatocytes vs. cholangiocytes), while enabling further hepatic receptor pathway activation (for example, PXR and CAR) in response to chemical exposure. 48 hours after plating, the culture medium was replaced with HepaRG Serum-Free Incudtion Media. Cells were exposed to each test chemical in duplicate and maintained in CO2 incubators for another 48 hours. Chemical plates were thawed to room temperature and 200x concentrations of treatment groups were prepared. 8-point conentration-reponse curves were made with the highest exposure at 100 uM, followed by half-log dilutions, all in 0.5% DMSO. Each test plate contained variouse controls, induction positive controls (1mM phenobarbital), cytotoxicity positive controls ([…] aflatoxin B1), vehicle controls (0.5% DMSO), and total lysis controls (0.5% DMSO). Cell morphology images were taken using an Essen IncuCyte FLR automated microscope, with six 96-well plates imaged in about 24 minutes. Images were captured and exported and JPEG files. Spent culture media was transfered to black-well plates for the LDH assay, and remaining media was sorted at -80 C for later use. Cells were treated with RLT buffer and frozen until shipped for gene expression analysis. Total RNA was isolated from the cell suspension in 75 uL of Buffer RLT (Qiagen, Germantown, MD 20874) by Quintiles/Expression Analysis (Durham, NC) using a custom isolation procedure. Total RNA from each plate well was transferred to a preamplification plate. Fluidigm's 96.96 Dynamic ArrayTM (Fluidigm, Amsterdam, the Netherlands) technology was used for gene expression analyses by quantitative reverse transcription polymerase chain reaction (qRT-PCR, performed by Quintiles/Expression Analysis, Durham, NC)89. Standard TaqManTM Assays (Applied Biosystems/ThermoFisher Scientific, Foster City, CA) were used to assess the expression of 93 genes selected based on their selectivity and sensitivity to important hepatic receptors known to be modulated by environmental chemicals; importance in human hepatocyte functionality; and hepatotoxicity. […]
On to `N#Cc1cc(Br)c(O)c(Br)c1`, for which the AC50 was 10.2 µM (active). As for `CCNc1nc(Cl)nc(NCC)n1`, the result was inactive.

For the compound `CCc1nn(C)c(C(=O)NCc2ccc(C(C)(C)C)cc2)c1Cl`, the AC50 is 28 µM (active). As for `CCCCNC(=O)OCC#CI`, the result was inactive. On the same count and under the same terms, in the case of `CCCCC(CC)COC(=O)c1ccccc1C(=O)OCC(CC)CCCC` (stereo not given) it was “inactive”; in that of `Fc1ccc(Oc2ccnc3cc(Cl)cc(Cl)c23)cc1`, “inactive”; in that of `Cc1cc(Cl)ccc1OCC(=O)O`, “inactive”. Take `C#CCOS(=O)OC1CCCCC1Oc1ccc(C(C)(C)C)cc1` (stereo not given): the AC50 is 26.5 µM (active). With `COP(=S)(OC)Oc1nc(Cl)c(Cl)cc1Cl`, the compound was classed as inactive.

`CC(C)Oc1cc(-n2nc(C(C)(C)C)oc2=O)c(Cl)cc1Cl`: the compound was classed as inactive. Same read-out and setting: for `CCOC(=O)C(Cl)Cc1cc(-n2nc(C)n(C(F)F)c2=O)c(F)cc1Cl` (stereo not given) the value was “inactive”; for `CC1=C(C(=O)Nc2ccccc2)SCCO1`, “inactive”. For `CO/C=C(/C(=O)OC)c1ccccc1Oc1cc(Oc2ccccc2C#N)ncn1`, the call was inactive. Still for that read-out and setting: in the case of `COP(N)(=O)SC` (stereo not given) it was “inactive”. Still for that read-out and setting: in the case of `CCON=C(CC)C1=C(O)CC(c2c(C)cc(C)cc2C)CC1=O` (stereo not given) it was “inactive”. For the compound `OC(c1ccc(Cl)cc1)(c1cncnc1)c1ccccc1Cl` (stereo not given), the concentration at half-maximal activity (AC50) was 50 µM (active).

Take `COc1nc(NC(C)C)nc(NC(C)C)n1`: the compound was classed as inactive. Same read-out and setting: in the case of `CC(Oc1ccc(Cl)cc1Cl)C(=O)O` (stereo not given) it was “inactive”. Same read-out and setting: for `COC(=O)C(C)Oc1ccc(Oc2ccc(Cl)cc2Cl)cc1` (stereo not given) the value was “inactive”; for `CCCC1COC(Cn2cncn2)(c2ccc(Cl)cc2Cl)O1` (stereo not given), “inactive”. With `N#Cc1nn(-c2c(Cl)cc(C(F)(F)F)cc2Cl)c(N)c1S(=O)C(F)(F)F` (stereo not given), the AC50 is 66.7 µM (active). For `Oc1ccccc1-c1ccccc1`, the compound was classed as inactive. The same measure, in the same setting: for `CON(C)C(=O)Nc1ccc(Cl)c(Cl)c1` the value was “inactive”. `CN(C)C(=S)SSC(=S)N(C)C`: the compound was classed as inactive.

For `CCCN(CCC)c1c([N+](=O)[O-])cc(S(N)(=O)=O)cc1[N+](=O)[O-]`, the AC50 is 93.9 µM (active) and the compound was classed as inactive.

For `CCCCNC(=O)n1c(NC(=O)OC)nc2ccccc21`, the call was inactive. Same read-out and setting: in the case of `O=C(O)c1nc(Cl)ccc1Cl` it was “inactive”; in that of `COC(=O)c1ccccc1C(=O)OC`, “inactive”. The same measure, in the same setting: in the case of `C=CC1(C)OC(=O)N(c2cc(Cl)cc(Cl)c2)C1=O` (stereo not given) it was “inactive”; in that of `CCCCOC(=O)c1ccccc1C(=O)OCCCC`, “inactive”; in that of `O=C(O)COc1nc(Cl)c(Cl)cc1Cl`, “inactive”.

As for `COC(=O)C=C(C)OP(=O)(OC)OC`, the compound was called inactive. On the same count and under the same terms, in the case of `CS/C(C)=N/OC(=O)N(C)SN(C)C(=O)O/N=C(\C)SC` it was “inactive”.

On to `CC(C)(C)c1ccc(CSc2cnn(C(C)(C)C)c(=O)c2Cl)cc1`, for which the half-maximal activity concentration (AC50) was 26.9 µM (active). Regarding `COc1ccc(C(c2ccc(OC)cc2)C(Cl)(Cl)Cl)cc1`, the result was inactive. For `C=CCC1=C(C)C(OC(=O)C2C(C=C(C)C)C2(C)C)CC1=O` (stereo not given), the result was inactive. For the compound `CNC(=O)ON=CC(C)(C)SC`, the call was inactive. `Cc1ccc(-c2c(Cl)nc(C#N)n2S(=O)(=O)N(C)C)cc1`: the AC50 is 22.4 µM (active). With `CCOP(=S)(OCC)SCn1c(=O)oc2cc(Cl)ccc21`, the result was inactive.

In general, AC50 refers to the concentration at which the activity in the assay is half-maximal.
